Test results from the supplement of paper PMC11732987, “Enantioselective OTUD7B fragment discovery through chemoproteomics screening and high-throughput optimisation” (Communications Chemistry, 2025).

Tests used:
Test in all cases: log2 ratio of Biotin-Ahx-Ub-VS probe labelling (fragment/DMSO); higher = less target engagement (more negative = stronger competition), active = hit call of the paper (q ≤ 0.05, log2 ratio ≤ -1)
Conditions in all cases: compound concentration: 200 uM; treatment time: 3 h
ALG13 = target: T1, ALG13 (UniProt Q9NP73)
T1 sequence (whole entry): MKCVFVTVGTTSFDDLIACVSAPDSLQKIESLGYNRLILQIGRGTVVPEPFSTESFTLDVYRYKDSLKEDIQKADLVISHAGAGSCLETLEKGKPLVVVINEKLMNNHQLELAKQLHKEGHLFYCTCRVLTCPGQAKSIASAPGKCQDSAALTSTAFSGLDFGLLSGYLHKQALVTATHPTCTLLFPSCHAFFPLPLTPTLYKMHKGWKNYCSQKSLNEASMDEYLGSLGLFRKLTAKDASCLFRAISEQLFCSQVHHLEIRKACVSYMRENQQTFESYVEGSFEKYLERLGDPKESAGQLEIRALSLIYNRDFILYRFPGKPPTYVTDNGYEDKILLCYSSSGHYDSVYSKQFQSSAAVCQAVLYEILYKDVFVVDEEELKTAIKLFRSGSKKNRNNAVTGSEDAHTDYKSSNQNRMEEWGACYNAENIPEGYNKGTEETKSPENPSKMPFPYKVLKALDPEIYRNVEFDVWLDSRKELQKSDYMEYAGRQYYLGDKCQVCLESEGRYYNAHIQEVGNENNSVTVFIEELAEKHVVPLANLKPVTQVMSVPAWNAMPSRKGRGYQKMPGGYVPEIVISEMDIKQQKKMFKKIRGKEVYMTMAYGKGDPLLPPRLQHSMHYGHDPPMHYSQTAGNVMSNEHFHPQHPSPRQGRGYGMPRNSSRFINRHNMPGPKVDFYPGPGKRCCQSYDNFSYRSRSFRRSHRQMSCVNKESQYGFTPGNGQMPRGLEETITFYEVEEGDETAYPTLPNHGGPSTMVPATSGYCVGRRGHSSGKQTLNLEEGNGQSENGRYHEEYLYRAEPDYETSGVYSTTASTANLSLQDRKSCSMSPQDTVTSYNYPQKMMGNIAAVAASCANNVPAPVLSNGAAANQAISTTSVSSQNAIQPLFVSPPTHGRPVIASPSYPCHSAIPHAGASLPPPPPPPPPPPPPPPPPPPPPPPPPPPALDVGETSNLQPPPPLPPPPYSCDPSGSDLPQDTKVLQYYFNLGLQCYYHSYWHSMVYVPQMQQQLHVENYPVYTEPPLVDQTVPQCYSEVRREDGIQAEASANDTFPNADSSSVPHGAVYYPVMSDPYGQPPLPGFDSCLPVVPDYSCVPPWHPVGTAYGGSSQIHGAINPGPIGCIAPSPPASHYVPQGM
Summary of the method: (§1)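 Each value is an average log2 ratio of fragment to vehicle, tested by unpaired t-test. The underlying Spectronaut label-free quantities were global-median-normalised, and only proteins with ≥2 unique peptides were included. Triplicate HEK293T lysate samples (495 µg) were exposed to fragment at 200 µM or vehicle for 3 h, then to Biotin-Ahx-Ub-VS at 0.5 µM final for 1 h, before NeutrAvidin enrichment of labelled DUBs, LysC and trypsin digestion, and diaPASEF LC-MS/MS.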

ATXN3 = ATXN3 (UniProt P54252)
ATXN3, sequence (P54252 whole entry): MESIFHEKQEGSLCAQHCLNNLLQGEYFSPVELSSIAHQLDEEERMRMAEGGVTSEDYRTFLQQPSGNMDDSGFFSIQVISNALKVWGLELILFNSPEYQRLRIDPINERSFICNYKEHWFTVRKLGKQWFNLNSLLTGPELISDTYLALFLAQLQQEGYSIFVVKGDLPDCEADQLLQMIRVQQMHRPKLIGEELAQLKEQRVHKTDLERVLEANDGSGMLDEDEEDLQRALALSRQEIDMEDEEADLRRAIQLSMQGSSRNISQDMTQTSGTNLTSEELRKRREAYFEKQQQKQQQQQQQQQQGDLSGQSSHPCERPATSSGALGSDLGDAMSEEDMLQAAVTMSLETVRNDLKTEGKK
Summary of the method: as §1

BAP1 = target: T2, BAP1 (UniProt Q92560)
T2 sequence (whole entry): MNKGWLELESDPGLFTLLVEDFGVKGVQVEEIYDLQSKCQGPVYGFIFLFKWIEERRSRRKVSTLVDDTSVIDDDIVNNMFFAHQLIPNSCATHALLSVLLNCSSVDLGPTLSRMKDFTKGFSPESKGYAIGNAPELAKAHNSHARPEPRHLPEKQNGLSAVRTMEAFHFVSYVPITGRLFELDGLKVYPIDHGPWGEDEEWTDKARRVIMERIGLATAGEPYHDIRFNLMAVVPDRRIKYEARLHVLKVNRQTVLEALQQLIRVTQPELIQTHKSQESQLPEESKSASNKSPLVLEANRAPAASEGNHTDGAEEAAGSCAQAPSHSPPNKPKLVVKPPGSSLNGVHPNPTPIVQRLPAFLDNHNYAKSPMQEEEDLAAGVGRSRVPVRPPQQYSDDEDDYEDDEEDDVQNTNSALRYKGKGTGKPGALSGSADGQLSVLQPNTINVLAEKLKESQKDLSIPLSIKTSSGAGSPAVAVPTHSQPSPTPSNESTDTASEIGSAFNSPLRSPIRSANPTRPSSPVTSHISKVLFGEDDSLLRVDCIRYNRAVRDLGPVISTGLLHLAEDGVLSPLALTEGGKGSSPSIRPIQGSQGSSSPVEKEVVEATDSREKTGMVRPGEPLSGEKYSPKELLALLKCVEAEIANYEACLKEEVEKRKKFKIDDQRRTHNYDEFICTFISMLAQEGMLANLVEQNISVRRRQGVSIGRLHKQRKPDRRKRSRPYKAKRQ
Summary of the method: as §1

EIF3F = EIF3F (UniProt O00303)
EIF3F, sequence (O00303 whole entry): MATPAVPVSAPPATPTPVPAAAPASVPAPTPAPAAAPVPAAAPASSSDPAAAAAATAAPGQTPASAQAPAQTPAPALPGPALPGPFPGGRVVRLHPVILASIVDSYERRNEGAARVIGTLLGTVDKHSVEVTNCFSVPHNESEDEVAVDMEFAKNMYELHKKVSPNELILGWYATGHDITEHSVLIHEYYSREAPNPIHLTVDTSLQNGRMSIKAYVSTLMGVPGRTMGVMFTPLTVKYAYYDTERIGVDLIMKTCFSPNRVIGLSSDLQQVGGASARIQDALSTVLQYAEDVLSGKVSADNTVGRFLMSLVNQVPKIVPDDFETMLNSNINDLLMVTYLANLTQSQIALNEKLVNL
Summary of the method: as §1

EIF3H = EIF3H (UniProt O15372)
EIF3H, sequence (O15372 whole entry): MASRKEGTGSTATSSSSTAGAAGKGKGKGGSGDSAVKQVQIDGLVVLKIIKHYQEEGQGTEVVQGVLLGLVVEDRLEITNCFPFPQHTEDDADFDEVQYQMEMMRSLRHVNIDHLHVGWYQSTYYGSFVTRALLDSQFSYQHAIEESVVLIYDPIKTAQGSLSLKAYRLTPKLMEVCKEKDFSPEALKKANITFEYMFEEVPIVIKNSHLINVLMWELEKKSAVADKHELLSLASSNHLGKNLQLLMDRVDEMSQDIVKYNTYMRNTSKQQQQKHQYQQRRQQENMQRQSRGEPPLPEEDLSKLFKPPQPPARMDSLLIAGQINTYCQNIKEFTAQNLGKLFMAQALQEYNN
Summary of the method: as §1

FAM105A = target: T3, FAM105A (UniProt Q9NUU6)
T3 sequence (whole entry): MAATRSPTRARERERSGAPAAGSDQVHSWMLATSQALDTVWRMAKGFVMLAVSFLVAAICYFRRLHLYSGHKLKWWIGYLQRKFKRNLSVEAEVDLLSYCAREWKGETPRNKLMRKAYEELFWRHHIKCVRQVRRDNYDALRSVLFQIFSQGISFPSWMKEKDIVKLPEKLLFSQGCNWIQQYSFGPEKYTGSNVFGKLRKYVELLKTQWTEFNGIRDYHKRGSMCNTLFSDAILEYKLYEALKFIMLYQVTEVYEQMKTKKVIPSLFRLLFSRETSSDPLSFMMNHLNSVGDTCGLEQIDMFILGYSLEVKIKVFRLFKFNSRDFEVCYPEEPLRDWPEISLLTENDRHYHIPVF
Summary of the method: as §1

OTUB1 = OTUB1 (UniProt Q96FW1)
OTUB1, sequence (Q96FW1 whole entry): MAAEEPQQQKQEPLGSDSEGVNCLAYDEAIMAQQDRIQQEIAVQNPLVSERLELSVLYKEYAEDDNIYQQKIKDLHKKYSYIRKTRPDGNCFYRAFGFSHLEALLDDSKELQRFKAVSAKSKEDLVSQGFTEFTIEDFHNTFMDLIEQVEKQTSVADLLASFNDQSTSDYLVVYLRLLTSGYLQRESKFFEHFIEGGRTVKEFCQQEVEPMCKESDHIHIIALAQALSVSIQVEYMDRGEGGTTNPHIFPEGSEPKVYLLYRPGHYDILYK
Summary of the method: as §1

OTUD4 = target: T4, OTUD4 (UniProt Q01804)
T4 sequence (whole entry): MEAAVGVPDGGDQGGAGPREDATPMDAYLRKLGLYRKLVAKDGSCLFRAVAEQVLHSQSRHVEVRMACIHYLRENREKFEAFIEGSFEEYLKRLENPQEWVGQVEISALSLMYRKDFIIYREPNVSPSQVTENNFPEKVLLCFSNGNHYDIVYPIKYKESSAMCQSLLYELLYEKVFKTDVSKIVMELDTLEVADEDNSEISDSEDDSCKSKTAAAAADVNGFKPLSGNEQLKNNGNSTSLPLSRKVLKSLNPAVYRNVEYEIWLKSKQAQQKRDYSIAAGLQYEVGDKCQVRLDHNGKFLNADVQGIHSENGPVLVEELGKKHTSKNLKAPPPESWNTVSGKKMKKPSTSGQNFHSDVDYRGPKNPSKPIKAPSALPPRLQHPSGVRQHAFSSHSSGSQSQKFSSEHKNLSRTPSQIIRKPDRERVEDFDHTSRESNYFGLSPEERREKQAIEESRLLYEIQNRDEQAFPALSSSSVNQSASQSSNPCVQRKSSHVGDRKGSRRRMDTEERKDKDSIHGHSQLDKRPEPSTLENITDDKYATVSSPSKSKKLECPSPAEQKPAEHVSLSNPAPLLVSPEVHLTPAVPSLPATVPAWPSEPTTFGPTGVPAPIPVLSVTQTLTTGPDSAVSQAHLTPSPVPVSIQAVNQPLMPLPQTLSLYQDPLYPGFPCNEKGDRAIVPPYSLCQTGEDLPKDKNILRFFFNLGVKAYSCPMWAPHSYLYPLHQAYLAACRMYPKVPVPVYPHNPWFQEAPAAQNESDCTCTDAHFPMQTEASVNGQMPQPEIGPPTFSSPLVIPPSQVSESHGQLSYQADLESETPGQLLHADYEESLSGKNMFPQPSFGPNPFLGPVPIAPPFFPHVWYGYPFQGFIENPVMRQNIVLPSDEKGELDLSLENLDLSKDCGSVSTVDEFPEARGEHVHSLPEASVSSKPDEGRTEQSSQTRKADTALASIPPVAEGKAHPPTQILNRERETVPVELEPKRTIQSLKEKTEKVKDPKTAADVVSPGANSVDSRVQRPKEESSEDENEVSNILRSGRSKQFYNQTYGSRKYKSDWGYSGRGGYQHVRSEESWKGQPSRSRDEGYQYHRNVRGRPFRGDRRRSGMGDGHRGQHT
Summary of the method: as §1

OTUD5 = target: T5, OTUD5 (UniProt Q96G74)
T5 sequence (whole entry): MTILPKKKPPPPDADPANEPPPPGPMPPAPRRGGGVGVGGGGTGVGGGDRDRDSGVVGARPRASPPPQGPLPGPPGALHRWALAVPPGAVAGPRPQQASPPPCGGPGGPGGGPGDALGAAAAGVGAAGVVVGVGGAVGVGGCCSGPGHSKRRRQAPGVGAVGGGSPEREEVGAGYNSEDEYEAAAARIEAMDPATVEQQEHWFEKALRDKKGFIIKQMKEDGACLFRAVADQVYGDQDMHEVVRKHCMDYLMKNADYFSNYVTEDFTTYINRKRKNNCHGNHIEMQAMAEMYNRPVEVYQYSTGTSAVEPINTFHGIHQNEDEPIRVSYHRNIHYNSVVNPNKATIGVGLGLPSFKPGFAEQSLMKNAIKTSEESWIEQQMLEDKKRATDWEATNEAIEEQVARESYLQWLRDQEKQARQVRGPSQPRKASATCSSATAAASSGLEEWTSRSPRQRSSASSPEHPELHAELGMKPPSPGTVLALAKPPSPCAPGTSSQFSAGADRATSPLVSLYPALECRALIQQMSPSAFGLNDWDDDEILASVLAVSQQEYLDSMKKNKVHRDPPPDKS
Summary of the method: as §1

Measured: log2 ratio of Biotin-Ahx-Ub-VS probe labelling

Cc1ccc(-c2nnc(C)[nH]2)c(NC(=O)CCl)c1
active: BAP1 -4.24
inactive: ALG13 0.0249 | ATXN3 -0.0255 | EIF3F -0.316 | EIF3H 0.0246 | FAM105A -0.276 | OTUB1 0.149 | OTUD4 -0.353 | OTUD5 -0.237
